Only a sample is shown.
aSyn UTR act: Activators via SNCA 5'UTR binding, MLPCN. alpha-synuclein 5'UTR reporter, activators screen. activity score, % (tested at 7.5 µM), hits read low. 300,000 compounds, 7.1% hits. AID 1814; in the data active means activity score below about -60%
An asterisk follows results filed as active.

Nc1ccc(C#Cc2ccc3oc4ccccc4c(=O)c3c2)cc1 was read as aSyn UTR act -66.3*.
Screening COc1cccc(-n2cc(-c3ccc(F)cc3)[nH]c2=S)c1 returned aSyn UTR act -157.6*.
For CC(C)C(=O)Nc1ccc(NC(=O)c2ccco2)cn1 the results were aSyn UTR act -86.0*.
For CC1CCCN(C(=O)Cn2nnc(-c3ccccc3F)n2)C1 (stereo unspecified) the results were aSyn UTR act -102.6*.
For Cc1c(C(=O)N2CCc3ccccc32)oc2ccccc12 the results were aSyn UTR act -126.1*.
`NC(=O)c1c(NC(=O)C2CCCO2)sc2c1CCCC2` (stereo unspecified) gave aSyn UTR act -74.1*.
`CCOC(=S)NC(=O)c1sc2ccccc2c1Cl` gave aSyn UTR act -83.8*.
C/C(CC(=O)Nc1ccc(C)c(Cl)c1)=N\NC(=O)c1ccccn1 was read as aSyn UTR act -70.6*.
`O=C1N=C(N2CCCCC2)SC1=C1CCCCC1` gave aSyn UTR act -89.4*.
`Clc1ccc(-c2nc3cc(CN4CCCCC4)ccc3o2)cc1` gave aSyn UTR act -206.0*.
For CCC(C)NC(=O)CCC(=O)Nc1ccc2nc(N3CCOCC3)cc(C)c2c1 (stereo unspecified) the results were aSyn UTR act -86.1*.
`Cc1ccc(C(=O)NCC(=O)Nc2cc(C)ccn2)cc1` gave aSyn UTR act -65.8*.
Screening CC1CCC(NC(=O)Cn2ncc3ccccc32)CC1 (stereo unspecified) returned aSyn UTR act -113.3*.
For CC(=O)N1N=C(c2ccccc2)CC1c1cn(C)c2ccccc12 (stereo unspecified) the results were aSyn UTR act -117.5*.
For N#C/C(=C\c1ccc([N+](=O)[O-])cc1)c1ccccn1 the results were aSyn UTR act -120.9*.
Cc1ccc(-c2nc(CS(=O)(=O)CC(=O)NC3CCC(C)CC3)c(C)o2)cc1 (stereo unspecified) was read as aSyn UTR act -101.7*.
For C=C1C(=O)C=C2CN(C(=O)c3ccccc3)[C@@](Cc3ccc(F)cc3)(C(=O)OC)[C@@H]12 the results were aSyn UTR act 56.3.
Screening CCOC(=O)N1CCN(C(=O)c2cc(COc3ccc(OC)cc3Cl)on2)CC1 returned aSyn UTR act -61.7*.
Cc1ccc(NC(=O)c2ccc(OC(=O)COc3ccc(Cl)c(C)c3)cc2)cc1 was read as aSyn UTR act -115.3*.
Screening CN(C)c1ccc(N=Nc2ccccc2C(=O)OCC(=O)NC2CCCC2)cc1 returned aSyn UTR act -112.3*.
For CC(=O)c1cccc(NC(=S)Nc2cccc3ccccc23)c1 the results were aSyn UTR act -79.9*.
For O=C(Nc1ccc(Nc2ccccc2)cc1)c1ccco1 the results were aSyn UTR act -150.2*.
Screening O=C(CCc1nnc(C2CCCCC2)o1)N1CCN(c2ccccc2F)CC1 returned aSyn UTR act -111.8*.
Screening O=c1c(-c2ccc(O)cc2)coc2cc(O)ccc12 returned aSyn UTR act -92.8*.
For O=C(CSc1nnc(-c2ccccc2)o1)Nc1ccccc1F the results were aSyn UTR act 73.7.
For O=c1[nH]c(/C=C/c2cccc3ccccc23)nc2ccccc12 the results were aSyn UTR act -104.2*.
For COc1ccc(/C=C/C(=O)Nc2cc(C)on2)cc1 the results were aSyn UTR act -216.3*.
Screening CCCc1cc2c(=O)c(-c3ccccn3)coc2cc1OC returned aSyn UTR act -157.6*.
CCN(Cc1ccncc1)C(=O)c1cc(COc2ccc(OC)cc2Cl)on1 was read as aSyn UTR act -111.0*.
Cc1ccccc1C(=O)Nc1nnc(-c2ccco2)s1 was read as aSyn UTR act 65.1.
CC1CCCCN1C(=O)CSc1nnc(-c2ccc(Cl)s2)o1 (stereo unspecified) was read as aSyn UTR act -69.4*.
O=C(NC(=S)Nc1cc([N+](=O)[O-])ccc1Cl)c1ccccc1 was read as aSyn UTR act -85.3*.
Screening O=C(c1ccccc1Sc1c(Cl)cccc1[N+](=O)[O-])N1CCOCC1 returned aSyn UTR act -73.7*.
`COc1cc(/C=N/NC(=O)CC2(C)OCCCO2)ccc1OCc1ccc(Cl)cc1Cl` gave aSyn UTR act -69.8*.
`Oc1ccc(Nc2ncnc3c2oc2ccccc23)cc1` gave aSyn UTR act -116.0*.
Screening Cc1ccc2[nH]c3c(c2c1)CC/C(=C/c1ccccc1)C3=O returned aSyn UTR act -194.1*.
For O=C(c1ccc(-c2cccc(Cl)c2Cl)o1)N1CCOCC1 the results were aSyn UTR act -132.9*.
`C=CCOC(=O)c1[nH]c2c(c1C)C(=O)CC(c1ccco1)C2` (stereo unspecified) gave aSyn UTR act 69.2.
`c1ccn2c(c1)nc1c2nc2ccccn21` gave aSyn UTR act -189.2*.
Cc1cc(NC(=O)c2noc3c2CCCC3)no1 was read as aSyn UTR act -106.8*.
For O=C(NC(=S)Nc1nc2ccccc2s1)c1cccs1 the results were aSyn UTR act -136.1*.
`CCOC(=O)C(C)On1c(-c2ccccc2)nc2ccc([N+](=O)[O-])cc21` (stereo unspecified) gave aSyn UTR act -192.0*.
Screening COc1cc2c(cc1NC(=O)c1cccc(F)c1)CCCC2 returned aSyn UTR act -75.7*.
For N#CC1=C(N)NC(SCc2ccc(F)cc2)=C(C#N)C12CCCCC2 the results were aSyn UTR act -83.2*.
`COc1cccc(C(=O)Oc2c(Br)cc(Br)cc2/C=N/NC(=O)c2cc(C)[nH]n2)c1` gave aSyn UTR act 64.3.
For COc1ccc(NC(=S)c2ccccc2)cc1 the results were aSyn UTR act -147.7*.
For CC(C)c1ccc(NC(=O)c2ccccc2NC(=O)C2CCCCC2C(=O)O)cc1 (stereo unspecified) the results were aSyn UTR act -120.9*.
`CC1CCCN(C(C(=O)NC2CCCCC2)c2cc3c(cc2[N+](=O)[O-])OCO3)C1` (stereo unspecified) gave aSyn UTR act -81.2*.
`O=C1C=C(N2CCCCC2)c2ccccc2C1=O` gave aSyn UTR act 122.4.
`O=C(Nc1ccccn1)c1ccc(Cl)c(S(=O)(=O)N2CCCCCC2)c1` gave aSyn UTR act -81.3*.
Cc1ccc2cc(NC(=O)c3cccc(F)c3)ccc2n1 was read as aSyn UTR act -78.8*.
`CCOc1cc(CNc2ccc3c(c2)OCCO3)cc(Br)c1OCC` gave aSyn UTR act 97.4.
Screening CCOc1ccc(-n2nc3ccc(NC(=O)c4ccc5c(c4)OCCO5)cc3n2)cc1 returned aSyn UTR act 47.4.
O=C(Nc1ccn(Cc2ccccc2)n1)c1ccc(F)cc1 was read as aSyn UTR act -120.1*.
Screening O=C(Nc1cnccn1)Nc1ccc(Cl)cc1Cl returned aSyn UTR act -62.2*.
COc1ccc(-c2nc3c4ccccc4ccn3c2CN2CCOCC2)cc1OC was read as aSyn UTR act -94.7*.
Screening O=C(NC(=S)Nc1ccc(N2CCCCC2)cc1)c1ccc2c(c1)OCCO2 returned aSyn UTR act -124.8*.
COC(=O)c1ccc(N=Cc2c(C(F)(F)F)[nH][nH]c2=O)cc1 was read as aSyn UTR act -135.2*.
For CC(O)CNc1ncnc2cc(-c3ccc(F)cc3)sc12 (stereo unspecified) the results were aSyn UTR act -61.9*.
Screening Cn1c(S(=O)(=O)Cc2ccc(Cl)cc2)nc2ccccc21 returned aSyn UTR act -65.4*.
O=c1c2ccccc2cnn1CCOc1cccc(Br)c1 was read as aSyn UTR act -152.6*.
